Experimental data taken from article PMC10163288.
The list is a sample of the results. The true hit rate is not given. Unmarked numbers belong to inactive results.

B1: il10ra_site1_normal_mot_HHH_b2_04945_000000076_0001_1_19_H_._HHH_b2_05056_0001_0000400022_0000001_0 (protein)
chain: SSSSTDELFEEVRRIIEEAVRLYREGNPEEARRLVEEALELAEENNNFALVFALEHLLRDLSSSS
B2: il10ra_site1_normal_mot_HHH_b2_07144_000000289_0001_1_18_H_._HHH_b2_04284_0001_0000200013_0000001_1 (protein)
chain: SSSSSENHRAYELSREAAELLRQGNEEEAREVLEEVKEIAEEANNPILEFAARAIEKAVNSSSSS
B3: il10ra_site1_normal_mot_HHH_b2_01032_000000296_0001_1_18_H_._HHH_b1_04384_af2_0001_0000600026_0000001_1 (protein)
chain: SSSSSDEEEELLELSRQAFELALRGNPEEAREVLEEAERLARELGDERLLRLVEELLQALSSSSS
B4: il10ra_site1_sap_16_mot_HHH_b2_00093_af2_000000025_0001_40_54_H_._HHH_b1_03751_0001_0001000047_0000001_0_0001_af2pred_0001 (protein)
chain: SSSSSEEERFYQLLLEALRLARRLNDEEVEEELRELLEEYKQKGDPRVEERIEELLKELRSSSSS
B5: il10ra_site1_sap_29_mot_HHH_b2_02354_af2_000000157_0001_40_56_H_._ems_3hM_2942_af2_0001_0000100002_0000002_1_0001_af2pred_0001 (protein)
chain: SSSSTAEEDVRLAIAAAELALKAGDPEKARRALEIAKLIARQGNNPELEEELEELEEEINSSSSS
B6: il10ra_site1_normal_mot_HHH_b2_00479_000000091_0001_1_12_H_._HHH_b2_03388_af2_0001_0000400024_0000002_0 (protein)
chain: SSSSTEENDEVYKLIREALELMARGNPEEARKVLEEAEEILEELNNRVLLFNVRFLLRELGSSSS
B7: il10ra_site1_normal_mot_HHH_b1_05056_000000217_0001_1_20_H_._HHH_b2_04661_af2_0001_0000500034_0000002_0 (protein)
chain: SSSSDEEELEELLEKLEELAEKGDRERFLELVLRLSELIFRLGDKEALQRLWELVREFLRRSSSS
B8: il10ra_site1_normal_mot_HHH_b2_02337_000000026_0001_38_52_H_._HHH_b2_04776_0001_0000200023_0000003_0 (protein)
chain: SSSSSSEEEEEIEELLEQLERAKSDEEISEVALRLVRLIWELNNQELLQRLWEIVKRLASSSSSS
B9: il10ra_site1_normal_mot_HHH_b2_04274_000000146_0001_1_19_H_._5a9ba470ffdefe7bbe7d066b6a6aec3b_0001_af2_0001_0000200013_0000001_1_af2pred_0001 (protein)
chain: NELVKAIRLLLQRFADDPEVLRVLRRILKLSLEDPEEAVELLLELAEKLGDPEVEELAREVERRR
B10: il10ra_site1_sap_16_mot_HHH_b2_08144_af2_000000046_0001_38_52_H_._HHH_b2_08331_0001_0000200020_0000002_0_0001 (protein)
chain: SSSSNAAEYLVRQALRAARLAKENNDPELVKRALEIAERIAENANDPELKELVEEVEEELESSSS
B11: il10ra_site1_normal_mot_HHH_b1_05326_000000242_0001_1_20_H_._HHH_b2_08124_0001_0000100011_0000002_0 (protein)
chain: SSSSSSDEFLRLLRRIFRLLLRGNPEEAQELLEELEELAEELNDPAARRAVEILKEAASSSSSSS
B12: il10ra_site1_normal_mot_HHH_b1_02809_af2_000000277_0001_40_57_H_._HHH_b2_07682_0001_0000300022_0000001_0_af2pred_0001 (protein)
chain: SSSSSRDEEAVRRALRLAKWLREAGDEEAVRKYLKAAKILAKRIGDPELEELVERVEEHLSSSSS
B13: il10ra_site1_normal_mot_HHH_b2_00273_000000062_0001_23_39_H_._HHH_b2_06821_0001_0000300032_0000001_0 (protein)
chain: SSSSEIEEFIEEVEERVRELVERGDTEEALQLLWEAAKLVAENNDEEALRILMELLRLVFRSSSS
B14: il10ra_site1_normal_mot_HHH_b2_01235_000000294_0001_1_18_H_._HHH_b1_05611_0001_0000600040_0000001_0_af2pred_0001 (protein)
chain: SSSSDVTERVLELLREALKLLKDGNPEEAREVLEEAEELAEEGNDELLRHLIEFAQEEIDSSSSS
B15: il10ra_site1_sap_16_mot_HHH_b2_03220_af2_000000223_0001_23_40_H_._HHH_b1_06161_af2_0001_0000300008_0000002_0_0001 (protein)
chain: SSSSSSDEEAAELIREISKVLAEGDRERVEELLEELEKLAEELGDPAARIYVEFVKQLLSSSSSS
B16: il10ra_site1_sap_21_mot_HHH_b1_05357_000000034_0001_23_39_H_._HHH_b2_05349_0001_0000600054_0000001_0_0001_af2pred_0001 (protein)
chain: SSSSNREQRVAELLARALRAAAEGNPEEAERLLEEARELAEELNDEELERAIEILKRYVERSSSS
B17: il10ra_site1_sap_23_mot_0eddeacbb14b769e73e254714f31e2f9_0001_af2_000000127_0001_37_51_H_._HHH_b1_00538_0001_0000500024_0000001_0_0001 (protein)
chain: SSSSSEEEEKAKELIELLEELAKEGDPEEFNRVALEAVRLVLELGDAELLRELWELFKSVSSSSS
B18: il10ra_site1_normal_mot_HHH_b1_08477_000000091_0001_40_57_H_._HHH_b1_03479_0001_0000200016_0000001_0 (protein)
chain: SSSSSEEEERVRQALRFAEALYKSGNPEAAESLLRVLVQSLRRLGNEELVELVEQVLEELNSSSS
B19: il10ra_site1_normal_mot_8756ee2cf497b5429c717dfc0c0bcfd6_0001_000000186_0001_1_13_H_._HHH_b2_04770_af2_0001_0000400016_0000001_0_af2pred_0001 (protein)
chain: SSSSSSDEELKRVQELIRRAAKITDEEELREVLEEAKELAEELGNEILRVIVEFLLELMTSSSSS

target: il10ra, Q13651; assay: yeast display titration
Sequence (Q13651 whole entry): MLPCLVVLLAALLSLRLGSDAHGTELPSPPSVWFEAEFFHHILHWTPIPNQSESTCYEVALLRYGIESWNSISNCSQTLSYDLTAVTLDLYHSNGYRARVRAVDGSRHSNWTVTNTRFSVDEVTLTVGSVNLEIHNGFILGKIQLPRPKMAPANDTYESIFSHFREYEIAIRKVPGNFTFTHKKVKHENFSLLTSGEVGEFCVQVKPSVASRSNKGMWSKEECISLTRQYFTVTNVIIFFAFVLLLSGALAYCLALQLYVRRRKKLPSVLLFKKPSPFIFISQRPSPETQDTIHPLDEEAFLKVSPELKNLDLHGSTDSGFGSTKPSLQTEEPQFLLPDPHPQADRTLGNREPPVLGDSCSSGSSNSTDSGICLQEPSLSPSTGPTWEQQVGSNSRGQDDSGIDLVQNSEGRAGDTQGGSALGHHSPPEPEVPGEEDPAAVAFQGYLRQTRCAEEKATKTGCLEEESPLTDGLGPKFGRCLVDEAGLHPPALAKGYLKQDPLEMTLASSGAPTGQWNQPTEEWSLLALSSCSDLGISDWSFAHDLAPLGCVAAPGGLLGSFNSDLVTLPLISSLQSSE

Binder | apparent Kd
B1 | no binding seen
B2 | no binding seen
B3 | no binding seen
B4 | no binding seen
B5 | > 1500 nM
B6 | no binding seen
B7 | no binding seen
B8 | no binding seen
B9 | no binding seen
B10 | no binding seen
B11 | no binding seen
B12 | no binding seen
B13 | no binding seen
B14 | no binding seen
B15 | no binding seen
B16 | no binding seen
B17 | no binding seen
B18 | no binding seen
B19 | no binding seen
